Test [1] is described as follows: A549 cell viability effects, profiling panel, calcein-AM fluorescence, 48 h, basal (AID 1162). The note with it: higher = more signal.
The nature of test [2]: adipocyte viability effects, profiling panel, cell-based, 3T3-L1 adipocytes, calcein-AM fluorescence, 48 h, basal (AID 1163). The note with it: 3T3-L1 adipocytes viability, higher = more signal.
The nature of test [3]: HepG2 cell viability effects, profiling panel, calcein-AM fluorescence, 48 h, basal (AID 1164). Conditions: higher = more signal.
The nature of test [4]: MM1S cell viability effects, profiling panel, calcein-AM fluorescence, 48 h, basal (AID 1165).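 Also: viability of MM1S multiple myeloma cells under basal unstimulated conditions.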 The note with it: higher = more signal.
A short description of test [5]: basal RPMI8226 viability, no added stimulus, profiling panel, cell-based, calcein-AM fluorescence, 48 h, PK04 Diversity Set (AID 1166).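 Also: cells grown under basal conditions without added stimulus.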 The note with it: RPMI8226 myeloma viability, higher = more signal.
Test [6] in a line: basal HepG2 mitochondrial membrane potential changes, profiling panel, cell-based, JC-1 fluorescence, 24 h, 100 nL compound (AID 1167). The note with it: higher = more signal.
Test [7] can be described thus: basal 3T3-L1 adipocyte mitochondrial potential changes, profiling panel, cell-based, JC-1 fluorescence, 3T3-L1 adipocytes, 24 h, 100 nL compound (AID 1168). The note with it: JC-1 mitochondrial fluorescence, higher = more signal, called active from +8 up or from −8 down.
Test [8] is described as follows: basal RPMI8226 mitochondrial membrane potential changes, profiling panel, cell-based, JC-1 fluorescence, 24 h, 100 nL compound (AID 1169). Conditions: RPMI8226 myeloma, JC-1 mitochondrial potential fluorescence, higher = more signal.
A short description of test [9]: basal MM1S mitochondrial membrane potential changes, profiling panel, cell-based, JC-1 fluorescence, 24 h, 100 nL compound (AID 1170). Conditions: higher = more signal.
Test [10] in a line: A549 lung cancer cell viability effects, profiling panel, resazurin fluorescence, 24 h, PK04 Diversity Set (AID 1171). The note with it: higher = more signal, called active from +8 up or from −8 down. For orientation: Alamar Blue is a resazurin reagent that responds to reducing activity.

Activity calls are given as the source filed them.
Also: test concentration not given here.

`CC(C)(C)N1CC=CC23O[C@@H]4C=CCCOC(=O)C4[C@H]2C(=O)N(CCCCCCO)[C@@H]3C1=O` (stereo not given in full): the z-score was 0.0905 in [1]; -2.98 in test [2]; 0.952 in test [3]; 1.35 in [4]; 0.229 in [5]; 0.212 in test [6]. Also, the z-score in test [7] is -0.501 (inactive); in test [8] it was -0.0402; in [9], -0.516; in test [10], -0.523 (inactive).
On to `C[C@@H]1NC(=O)C([C@@H](C)OCc2ccccc2)NC(=O)[C@@]23C(=O)N[C@@H](Cc4ccccc4)C2[C@H](C)[C@@]2(C)O[C@H]2C3/C=C/C/C=C\CNC1=O` (stereo not given in full), for which the z-score in test [1] was -0.405; in test [2], 0.387; in [3], -0.448; in [4] it was -0.129; in test [5], -1.1; in [6], -0.121. Also, the z-score in test [7] was 0.782 (inactive); in test [8], 0.514; in test [9] it was 0.186; in [10], -0.0746 (inactive).
Regarding `COc1ccc([Si](C)(C)[C@H]2[C@H](CC(=O)N3Cc4ccccc4C[C@H]3CO)O[C@@]3(C(=O)N(C)c4c(Br)cc(C)cc43)[C@@H]2C)cc1`, the z-score is -2.66 in test [1]; 0.231 in test [2]; -4.66 in test [3]; -2.71 in test [4]; -4.36 in test [5]; -2.2 in [6]. Also, the z-score in test [7] is 0.0243 (inactive); in test [8] it was -1.12; in test [9], -2.31; in test [10], -2.92 (inactive).
For the molecule `COC(=O)C1(Cc2ccccc2)C=C2C(=C(C)C(=O)C2C)CN1` (stereo not given), the z-score in [1] is -0.865; in test [2], 0.45; in test [3], 0.159; in test [4] it was 0.232; in test [5], 0.213; in test [6] it was -0.237. Moreover, the z-score in test [7] is -0.046 (inactive); in test [8], 0.151; in test [9], -0.762; in test [10], -1.21 (inactive).
Take `C=CCOC(=O)[C@H]1[C@@H]2C(=O)O[C@@H](c3ccccc3)[C@@H](c3ccccc3)N2[C@@H](c2ccc(OCCOC(=O)[C@@H]3C[C@@H]4C(=O)N[C@@H](CCCCNC(C)=O)C(=O)N4[C@@H]3c3cccc(OCCO)c3)cc2)[C@]12C(=O)Nc1ccccc12`: the z-score in test [1] is -0.389; in test [2], 0.585; in test [3], -0.567; in [4], -0.0545; in test [5] it was 0.879; in [6] it was 1.24. The z-score is 2.61 (inactive) in test [7], -0.615 in test [8], -0.966 in test [9] and -0.165 (inactive) in test [10].
With `O=C1N(CCS(=O)(=O)c2ccccc2)c2ccccc2C[C@]12N=C(c1ccc(OCCCO)cc1)O[C@@H]2c1ccccc1`, the z-score was -0.982 in [1]; 0.0009 in test [2]; 0.207 in test [3]; -0.967 in [4]; -2.48 in [5]; -0.484 in test [6]. Besides, the z-score in test [7] was 1.07 (inactive); in [8], -0.687; in [9], -0.242; in test [10], -1.37 (inactive).
For `CC(C)(C)N1CC=CC23O[C@@H]4/C=C\CCCOC(=O)C4[C@H]2C(=O)N(CCCO)[C@@H]3C1=O` (stereo not given in full), the z-score in [1] was -0.377; in [2], 1.1; in [3], 0.0723; in test [4] it was -0.112; in [5] it was -0.0698; in test [6], -0.794. The z-score is 0.822 (inactive) in test [7], 0.233 in test [8], 0.229 in test [9] and 0.114 (inactive) in test [10].
With `CC(=O)NCCCC[C@@H]1NC(=O)[C@H]2C[C@@H](C(=O)NCCCCCCNC(=O)CS)[C@@H](c3cccc(OCCO)c3)N2C1=O`, the z-score in test [1] is -0.769; in [2] it was 0.251; in test [3] it was -0.644; in test [4], -0.504; in [5] it was 0.236; in test [6], -1.4. For the same molecule, the z-score in test [7] was -0.306 (inactive); in test [8] it was 0.186; in [9], -0.0983; in test [10], -0.131 (inactive).
Regarding `CCCCCCc1nc(Cc2cc(OC)c(OC)c(OC)c2)cc2c1[Si](C(C)C)(C(C)C)O[C@H]2c1ccccc1`, the z-score was -0.106 in test [1]; -0.267 in test [2]; -0.492 in [3]; -1.09 in test [4]; -3.49 in [5]; 1.03 in test [6]. Moreover, the z-score in test [7] is -0.462 (inactive); in test [8] it was -0.566; in test [9], -0.116; in test [10] it was 2.45 (inactive).
Consider `COCCOC(=O)N1C(=O)[C@@]2(c3cc(C#CCC(C(=O)OC)C(=O)OC)ccc31)[C@H](C(=O)Nc1nc3ccccc3s1)[C@H]1C(=O)O[C@H](c3ccccc3)[C@H](c3ccccc3)N1[C@@H]2c1ccc(OCCO)cc1`, for which the z-score in test [1] is 0.4; in test [2] it was 0.502; in test [3] it was 0.593; in [4] it was -0.733; in [5], 0.427; in [6] it was -3.27. The z-score in test [7] was 1.05 (inactive); in test [8], -0.708; in test [9], 0.327; in test [10] it was 1.42 (inactive).
As to `O=C(N1CCOCC1)[C@@]1(Cc2ccccc2)COC(c2ccc(OCCCO)cc2)=N1`, the z-score is -0.114 in [1]; 0.893 in [2]; -0.985 in test [3]; -1.6 in [4]; -0.907 in test [5]; -1.12 in test [6]. For the same molecule, the z-score in [7] is 0.0409 (inactive); in [8], -0.856; in test [9], -0.095; in [10], 0.628 (inactive).
On to `C=C(COC)C(=O)CC[C@@H](OC(=O)c1ccccc1-c1ccccc1C(=O)O)c1ccc(OCCO)cc1`, for which the z-score in test [1] is -0.25; in test [2], 1.27; in test [3] it was -0.354; in [4], -3.06; in [5] it was -0.414; in test [6], -1.05. For the same molecule, the z-score was -0.144 (inactive) in test [7], -0.163 in test [8], 0.0435 in test [9] and -0.205 (inactive) in [10].
Turning to `Cc1ccc(S[C@]2(C(=O)NCC(F)(F)F)CC(=O)N(Cc3ccccc3C(F)(F)F)[C@@H]2c2ccc(CO)cc2)cc1`, the z-score in [1] was -0.859; in test [2], 0.0909; in test [3], -0.768; in test [4], -1.04; in [5], 0.0646; in test [6], -0.523. Also, the z-score in [7] is 0.0107 (inactive); in test [8] it was 0.0145; in [9] it was -0.594; in test [10] it was 0.413 (inactive).
`COc1ccc(C(=O)Nc2ccc3c(c2)[C@@]2(O[C@H](CCO)[C@@H]([Si](C)(C)c4ccc(OC)cc4)[C@@H]2C)C(=O)N3Cc2ccccc2)cc1`: the z-score in [1] is -1.68; in test [2], 1.38; in test [3], -3.6; in [4] it was -2.72; in test [5] it was -4.3; in [6], -1.9. The z-score in test [7] is 1.59 (inactive); in [8], -1.04; in test [9], -2.2; in [10], -2.72 (inactive).
Regarding `CCOC(=O)C1=C[C@@H](C(C)(C)C)N(S(=O)(=O)c2ccc(C)cc2)[C@H]1c1ccc(C#N)cc1`, the z-score was -0.368 in test [1]; -0.316 in [2]; -1.12 in test [3]; -2.79 in [4]; -2.17 in test [5]; 1.63 in [6]. Further, the z-score is -0.398 (inactive) in test [7], -0.372 in [8], -0.555 in test [9] and 1.69 (inactive) in [10].
`CCCC[C@H]1C[C@@H]1[C@@H]1N(C(C)=O)[C@H](c2cccc(OC)c2)CC12CC2`: the z-score in test [1] is -1.54; in test [2], -0.134; in test [3], -0.793; in test [4], -0.762; in test [5] it was -0.778; in test [6] it was -1.07. Besides, the z-score in [7] is 0.546 (inactive); in [8] it was -0.172; in [9], -0.643; in [10] it was 2.94 (inactive).
